Bioassay records as filed in PubChem BioAssay.
The list is not random: actives were taken first. Their share in the collection is about 3.5%.
MITF inh = MITF inhibitors, primary screen, biochemical, AlphaScreen, human | Microphthalmia-associated transcription factor (Homo sapiens), O75030 | AlphaScreen MITF homodimerization, bead proximity signal | inhibition, % at 2.6 µM | actives 0.91% (n = 650,000) | AID 1259374, 2018; in the data active = inhibition above about 50%;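 also: 0% = vehicle wells with protein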
Target sequence (O75030 whole entry, looked up): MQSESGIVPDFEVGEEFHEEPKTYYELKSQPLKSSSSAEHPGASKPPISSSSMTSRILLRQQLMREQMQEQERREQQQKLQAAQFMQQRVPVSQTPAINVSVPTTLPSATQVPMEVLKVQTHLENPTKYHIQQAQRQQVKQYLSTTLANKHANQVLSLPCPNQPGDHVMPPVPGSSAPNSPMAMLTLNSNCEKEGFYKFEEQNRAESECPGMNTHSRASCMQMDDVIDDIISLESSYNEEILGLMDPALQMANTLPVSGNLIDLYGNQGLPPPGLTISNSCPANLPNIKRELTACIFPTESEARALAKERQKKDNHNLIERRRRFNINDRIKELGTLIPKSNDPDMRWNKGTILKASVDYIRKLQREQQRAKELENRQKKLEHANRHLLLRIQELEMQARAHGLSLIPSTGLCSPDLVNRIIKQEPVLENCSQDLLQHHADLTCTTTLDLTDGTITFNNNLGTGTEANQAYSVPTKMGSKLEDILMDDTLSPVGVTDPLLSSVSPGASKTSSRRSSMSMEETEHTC
FBW7 act = FBW7 E3 ligase activators, primary screen, biochemical, AlphaScreen, human; F-box/WD repeat-containing protein 7 (Homo sapiens), Q969H0; AlphaScreen FBW7–phospho-cyclin E peptide binding, activator screen; normalized activity (activation), % at 26.1 µM; actives 0.13% (n = 650,000); AID 1259310, 2017; in the data active = normalized activity above about 1.9%;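 also: purified mutant Fbw7 with reduced substrate affinity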
TEAD-YAP inh = TEAD-YAP interaction inhibition, primary screen, TEAD-YAP interaction inhibitor project, luminescence, HEK-TIYL cells. TEAD-Gal4/YAP UAS-luciferase luminescence. inhibition, % at 9.12 µM. actives 1.4% (n = 640,000). AID 1259422, 2018; in the data active = inhibition above about 32%;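 also: 0% = median of test compound wells and 100% = reference inhibitor wells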
GPR151 activ = activators of human GPR151, primary screen, cell-based, PathHunter beta-arrestin, luminescence | activation, % at 11.2 µM | PathHunter beta-arrestin GPR151 cells | actives 1% (n = 650,000) | G-protein coupled receptor 151 (Homo sapiens), Q8TDV0; in the data active = activation above about 4.9%;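 also: 0% = median of compound wells and 100% = cells with positive control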
The depositor's hits bear a star; ! = not active in a repeat.

CC12CNCC(C)(CN(P(=O)(Oc3ccccc3)Oc3ccccc3)C1)C2=O was read as MITF inh 7.2, FBW7 act 0.4, TEAD-YAP inh -6.0 and GPR151 activ -0.3.
For COc1cccc(CCNCc2ccccc2[N+](=O)[O-])c1 the results were MITF inh 41.0, FBW7 act 0.5, TEAD-YAP inh -11.9 and GPR151 activ 0.0.
For Cc1ccc(C2=NCC(=O)Nc3c2oc2ccccc32)cc1 the results were MITF inh 6.9, FBW7 act -0.1, TEAD-YAP inh 15.1 and GPR151 activ 0.1.
`CCN(CC)c1ccc(N=Cc2c(O)[nH]c(=O)[nH]c2=O)cc1` gave MITF inh 65.6*, FBW7 act -0.5, TEAD-YAP inh 14.5 and GPR151 activ -1.3.
COc1ccc(O)c(CN2CCN(c3ccccc3)CC2)c1 was read as MITF inh 21.9, FBW7 act -0.4, TEAD-YAP inh 6.1 and GPR151 activ 2.2.
For COc1cc2c(cc1O)CC1c3c(cc(O)c(OC)c3-2)CCN1C (stereo unspecified) the results were MITF inh 18.8, FBW7 act 0.5, TEAD-YAP inh 33.5*! and GPR151 activ 2.2.
For Cc1ccc(/C=C2\C(=O)NC(=S)N(c3cccc(F)c3)C2=O)o1 the results were MITF inh 11.7, FBW7 act 0.0, TEAD-YAP inh 0.1 and GPR151 activ 2.1.
For C[N+]1(C)CCc2cc3c(cc2[C@H]1[C@@H]1OC(=O)c2c1ccc1c2OCO1)OCO3 the results were MITF inh 19.5, FBW7 act 0.9, TEAD-YAP inh -3.8 and GPR151 activ 4.1.
For CN(C)c1ccc(-c2cc[n+](C)cc2)cc1 the results were MITF inh 16.9, FBW7 act 0.1, TEAD-YAP inh 55.9* and GPR151 activ 2.5.
`C[C@@H]1O[C@@H](O[C@H]2C[C@@H](O)[C@]3(CO)C4C(CC[C@]3(O)C2)[C@@]2(O)CC[C@H](C3=CC(=O)OC3)[C@@]2(C)C[C@H]4O)[C@H](O)[C@H](O)[C@H]1O` (stereo partly specified) gave MITF inh -0.1, FBW7 act 0.0, TEAD-YAP inh 99.3* and GPR151 activ -0.1.
Screening COc1ccc(C2NCc3ccc4c(c3-n3cccc32)OCO4)cc1O (stereo unspecified) returned MITF inh 4.7, FBW7 act -0.1, TEAD-YAP inh 56.3* and GPR151 activ 1.2.
For N/C(=N\[N+](=O)[O-])N/N=C/c1ccc(O)c(O)c1 the results were MITF inh 87.1*, FBW7 act 0.5, TEAD-YAP inh -5.3 and GPR151 activ -4.7.
Screening CN1C(=O)NC(=O)/C(=C/c2cccs2)C1=O returned MITF inh 11.1, FBW7 act -0.3, TEAD-YAP inh -3.0 and GPR151 activ 2.5.
For C[C@@H]1O[C@@H](O[C@H]2C[C@@H](O)[C@]3(CO)[C@@H]4C(CC[C@]3(O)C2)[C@@]2(O)CC[C@H](C3COC(=O)C3)[C@@]2(C)C[C@H]4O)[C@H](O)[C@H](O)[C@H]1O (stereo partly specified) the results were MITF inh 5.3, FBW7 act 0.5, TEAD-YAP inh 94.1* and GPR151 activ -0.6.
Cc1cc(/C=C2\C(=O)NC(=O)N(Cc3ccco3)C2=O)c(C)n1-c1ccc(O)cc1 was read as MITF inh 57.7*, FBW7 act -0.3, TEAD-YAP inh 10.5 and GPR151 activ 1.7.
Screening CC(C)C[C@H]1C(=O)N2CCN(Cc3ccncc3)C[C@@H]2C(=O)N1C returned MITF inh 18.0, FBW7 act 0.2, TEAD-YAP inh 1.8 and GPR151 activ -0.6.
Screening O=C1NC(=S)NC(=O)C1=Cc1ccc(-c2ccc([N+](=O)[O-])cc2Br)o1 returned MITF inh -10.3, FBW7 act 0.0, TEAD-YAP inh -7.4 and GPR151 activ 1.5.
CCN(CC)C(=O)c1ccc(NC(=O)CN2CCCCC2)cc1 was read as MITF inh 12.2, FBW7 act 0.1, TEAD-YAP inh -3.0 and GPR151 activ -1.4.
For N#CC(C#N)=Cc1cc(C=C(C#N)C#N)c(O)o1 the results were MITF inh 83.7*, FBW7 act -0.6, TEAD-YAP inh 13.7 and GPR151 activ 0.6.
Screening OCCNc1c2c(nc3ccccc13)CCCC2 returned MITF inh 1.1, FBW7 act 0.1, TEAD-YAP inh -8.9 and GPR151 activ 1.1.
`C[C@H]1C(=O)O[C@@H]2CCN3CC=C(COC(=O)[C@](C)(O)[C@]1(C)O)[C@H]23` gave MITF inh 12.2, FBW7 act 0.2, TEAD-YAP inh 73.6*! and GPR151 activ -3.5.
`CCn1nc(-c2cccnc2)nc2c(=O)n(C)c(=O)nc1-2` gave MITF inh -7.2, FBW7 act -0.2, TEAD-YAP inh 76.4* and GPR151 activ -5.4.
For Cc1c2oc3c(C)ccc(C(=O)N[C@@H]4C(=O)N[C@H](C(C)C)C(=O)N5CCC[C@H]5C(=O)N(C)CC(=O)N(C)[C@@H](C(C)C)C(=O)O[C@@H]4C)c3nc-2c(C(=O)N[C@@H]2C(=O)N[C@H](C(C)C)C(=O)N3CC(=O)C[C@H]3C(=O)N(C)CC(=O)N(C)[C@@H](C(C)C)C(=O)O[C@@H]2C)c(N)c1=O the results were MITF inh 3.8, FBW7 act 0.0, TEAD-YAP inh 94.5* and GPR151 activ -1.3.
Screening C[C@]12CC[C@H](O)C[C@H]1CC[C@@H]1[C@@H]2CC[C@]2(C)[C@@H](C3=CC(=O)OC3)CC[C@]12O returned MITF inh 2.7, FBW7 act 0.1 and GPR151 activ 0.7.
For CNCCc1c[nH]c2ccc(CS(=O)(=O)O)cc12 the results were MITF inh -6.1, FBW7 act 0.0, TEAD-YAP inh 2.1 and GPR151 activ 0.9.
For CN1Cc2c(ccc3c2OCO3)[C@@H]2[C@H]1c1cc3c(cc1C[C@@H]2O)OCO3 the results were MITF inh 6.5, FBW7 act 0.1, TEAD-YAP inh 62.0* and GPR151 activ -0.1.
`COc1ccc(O)c(CN2CCN(Cc3ccccc3Cl)CC2)c1` gave MITF inh 51.1*, FBW7 act -0.1, TEAD-YAP inh -2.9 and GPR151 activ -0.8.
Screening CCC(C)N1CCN(Cc2cccc(F)c2)CC1 (stereo unspecified) returned MITF inh -0.9, FBW7 act -0.1, TEAD-YAP inh 3.5 and GPR151 activ 0.3.
O=C1C=CC(=O)c2c(O)cccc21 was read as MITF inh 108.5*, FBW7 act -0.2, TEAD-YAP inh 1.7 and GPR151 activ 0.2.
CC(=O)Nc1ccc(S(=O)(=O)N2CC3CC(C2)c2cccc(=O)n2C3)cc1 (stereo unspecified) was read as MITF inh -9.9, FBW7 act -0.1, TEAD-YAP inh -7.9 and GPR151 activ 0.7.
O=C(CCl)Nc1ccc(Cl)cc1C(=O)c1ccccc1 was read as MITF inh 9.7, FBW7 act 0.2, TEAD-YAP inh 35.5* and GPR151 activ 1.9.
For COc1cc(C=C(C#N)C#N)cc2c1OCO2 the results were MITF inh 14.6, FBW7 act -0.1, TEAD-YAP inh -8.9 and GPR151 activ 1.0.
`CCCC(C)n1[nH]c(=O)c2c1NC(=O)CSC2c1ccc(N(C)C)cc1` (stereo unspecified) gave MITF inh 2.1, FBW7 act -0.1, TEAD-YAP inh 0.8 and GPR151 activ 2.0.
